Reference: PubChem BioAssay (EPA / NIEHS)
Results filed as inconclusive are left out. Calls of active or inactive are those of the source. How the source made its calls, unless noted: active means hit-call score of the fitted dose curve at least 0.9, where 1 is the maximum; inconclusive means response in the unintended direction; inactive means score below 0.9.

Assays:
[1] = target: human Norepinephrine Transporter (NET), SLC6A2 (gene 6530) (UniProt P23975); assay: NVS_TR_hNET: NovaScreen (NVS) Transporter Assay for human Norepinephrine Transporter (NET) (AID 2283377);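 further: cell-free membrane protein extracted from CHO cells expressing human NET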;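 on AC50: displacement of radioligand from human NET seen as loss of scintillation signal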
Sequence of human Norepinephrine Transporter (NET), SLC6A2 (gene 6530) (P23975 whole entry, looked up): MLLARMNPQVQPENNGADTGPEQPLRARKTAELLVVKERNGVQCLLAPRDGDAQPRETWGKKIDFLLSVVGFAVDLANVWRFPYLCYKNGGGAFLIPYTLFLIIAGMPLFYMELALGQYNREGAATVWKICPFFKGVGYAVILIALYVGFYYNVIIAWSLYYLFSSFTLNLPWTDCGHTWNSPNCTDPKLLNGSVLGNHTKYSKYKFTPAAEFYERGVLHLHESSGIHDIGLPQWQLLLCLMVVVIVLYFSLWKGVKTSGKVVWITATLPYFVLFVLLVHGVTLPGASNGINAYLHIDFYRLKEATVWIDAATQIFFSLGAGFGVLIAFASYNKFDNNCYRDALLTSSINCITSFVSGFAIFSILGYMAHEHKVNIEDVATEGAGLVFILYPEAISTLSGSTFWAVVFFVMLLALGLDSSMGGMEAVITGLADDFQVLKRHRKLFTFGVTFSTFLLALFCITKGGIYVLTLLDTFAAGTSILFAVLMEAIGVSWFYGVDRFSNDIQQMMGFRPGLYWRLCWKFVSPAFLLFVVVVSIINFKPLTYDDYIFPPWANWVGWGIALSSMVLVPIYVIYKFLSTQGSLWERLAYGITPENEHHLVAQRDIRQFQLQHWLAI
Procedure, shortened: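 Single-concentration duplicate screen at 25 uM, then concentration-response for actives; displacement of specific radioligand from human NET in CHO membrane extracts, filter-based scintillation detection at 1 h relative to DMSO.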

[2] = target: mouse Estrogen Receptor alpha (Era), Esr1 (gene 13982) (UniProt P19785); assay: NVS_NR_mERa: NovaScreen (NVS) Nuclear Receptor Binding Assay for mouse Estrogen Receptor alpha (Era) (AID 2283378);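 further: hit means loss of bound radioligand signal relative to DMSO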
Sequence of mouse Estrogen Receptor alpha (Era), Esr1 (gene 13982) (P19785 whole entry, looked up): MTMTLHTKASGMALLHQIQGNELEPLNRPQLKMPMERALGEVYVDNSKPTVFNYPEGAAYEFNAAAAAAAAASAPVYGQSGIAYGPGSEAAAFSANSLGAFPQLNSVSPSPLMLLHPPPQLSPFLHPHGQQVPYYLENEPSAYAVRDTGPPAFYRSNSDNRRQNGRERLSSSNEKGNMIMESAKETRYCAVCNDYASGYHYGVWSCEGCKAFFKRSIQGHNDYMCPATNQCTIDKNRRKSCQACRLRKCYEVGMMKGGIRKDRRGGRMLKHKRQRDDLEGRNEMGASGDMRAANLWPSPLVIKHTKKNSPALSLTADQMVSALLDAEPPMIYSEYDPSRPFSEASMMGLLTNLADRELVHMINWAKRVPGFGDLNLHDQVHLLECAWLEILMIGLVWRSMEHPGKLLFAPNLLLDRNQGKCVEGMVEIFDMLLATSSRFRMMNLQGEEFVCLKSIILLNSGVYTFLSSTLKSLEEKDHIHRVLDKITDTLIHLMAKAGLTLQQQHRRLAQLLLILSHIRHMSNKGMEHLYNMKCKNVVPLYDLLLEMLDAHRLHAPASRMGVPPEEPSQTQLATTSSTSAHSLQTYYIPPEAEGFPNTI
Procedure, shortened: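 Cell-free radioligand competitive displacement binding, read by filter-based scintillation counting 18 h after dosing. Primary screen run in duplicate at 25 uM, actives retested in concentration series; loss of signal versus DMSO.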

[3] = target: Agonist Androgen Response Element (ARE), AR (gene 367) (UniProt P10275); assay: OT_AR_ARELUC_AG_1440: Odyssey Thera (OT) 24-hour CHO-K1 Luciferase Assay for Agonist Androgen Response Element (ARE) (AID 2283379)
Sequence of Agonist Androgen Response Element (ARE), AR (gene 367) (P10275 whole entry, looked up): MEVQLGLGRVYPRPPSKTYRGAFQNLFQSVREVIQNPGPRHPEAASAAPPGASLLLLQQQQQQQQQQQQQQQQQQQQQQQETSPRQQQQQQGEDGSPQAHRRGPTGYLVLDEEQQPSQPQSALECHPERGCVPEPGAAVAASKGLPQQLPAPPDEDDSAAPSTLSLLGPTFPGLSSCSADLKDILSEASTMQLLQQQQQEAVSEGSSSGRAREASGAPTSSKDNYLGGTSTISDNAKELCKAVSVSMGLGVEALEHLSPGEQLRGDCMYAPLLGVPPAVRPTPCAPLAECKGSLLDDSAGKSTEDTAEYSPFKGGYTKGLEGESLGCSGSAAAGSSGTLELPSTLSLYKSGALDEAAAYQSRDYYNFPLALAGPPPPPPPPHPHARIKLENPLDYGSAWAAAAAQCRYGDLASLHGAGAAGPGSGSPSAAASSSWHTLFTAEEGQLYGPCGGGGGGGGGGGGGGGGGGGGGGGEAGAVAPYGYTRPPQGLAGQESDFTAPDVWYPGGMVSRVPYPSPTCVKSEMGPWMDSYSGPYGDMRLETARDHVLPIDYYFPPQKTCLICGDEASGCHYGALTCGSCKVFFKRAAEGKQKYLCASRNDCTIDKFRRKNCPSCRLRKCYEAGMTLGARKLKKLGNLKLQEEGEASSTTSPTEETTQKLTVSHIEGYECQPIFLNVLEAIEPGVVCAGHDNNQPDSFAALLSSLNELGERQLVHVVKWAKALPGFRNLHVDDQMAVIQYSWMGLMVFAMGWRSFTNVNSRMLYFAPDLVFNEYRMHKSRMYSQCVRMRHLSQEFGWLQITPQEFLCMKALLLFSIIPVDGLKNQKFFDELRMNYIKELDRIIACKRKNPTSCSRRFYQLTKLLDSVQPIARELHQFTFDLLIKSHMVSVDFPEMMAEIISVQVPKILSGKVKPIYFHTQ
Procedure, shortened: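 Readout: luciferase bioluminescence from CHO-K1 ARE-luc cells, measured 24 h post-dosing; agonism = increased mean luminescence vs DMSO controls, fitted in positive direction.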

[4] = target: Estrogen receptor beta (Homo sapiens) (UniProt Q92731); assay: OT_ER_ERbERb_1440: Odyssey Thera (OT) 24-hour HEK293T Protein-Complementation Assay for Estrogen Receptor-beta/-beta Homodimer (AID 2283380);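 further: fluorescence gain from ER beta LBD homodimer complementation read by laser scanning cytometry; scored as signal increase over DMSO baseline for both agonists and antagonists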
Sequence of Estrogen receptor beta (Homo sapiens) (Q92731 whole entry, looked up, the tested form may be a part): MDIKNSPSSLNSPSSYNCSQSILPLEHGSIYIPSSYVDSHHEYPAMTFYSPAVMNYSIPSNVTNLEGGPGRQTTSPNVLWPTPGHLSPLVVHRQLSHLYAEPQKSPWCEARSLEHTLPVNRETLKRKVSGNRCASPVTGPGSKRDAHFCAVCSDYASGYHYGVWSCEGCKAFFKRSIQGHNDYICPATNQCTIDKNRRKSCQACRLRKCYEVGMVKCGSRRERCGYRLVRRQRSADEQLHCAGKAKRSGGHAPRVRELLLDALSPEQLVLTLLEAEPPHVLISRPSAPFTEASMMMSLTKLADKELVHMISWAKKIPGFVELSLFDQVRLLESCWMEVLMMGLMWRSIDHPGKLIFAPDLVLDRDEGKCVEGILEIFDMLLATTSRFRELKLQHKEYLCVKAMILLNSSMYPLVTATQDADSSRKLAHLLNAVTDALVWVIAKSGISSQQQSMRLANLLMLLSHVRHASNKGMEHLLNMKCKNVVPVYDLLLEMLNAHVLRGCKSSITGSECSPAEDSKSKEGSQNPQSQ
Procedure, shortened: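 Fluorescence increase, nuclear for agonists or whole-cell for antagonists, relative to DMSO vehicle, quantified by laser scanning cytometer after fixation and Draq5 staining. Readout from 24 h treatment of HEK293T cells carrying complementation-paired ER beta LBD (aa 310-547).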

[5] = target: Estrogen receptor (Homo sapiens) (UniProt P03372); assay: OT_ERa_GFPERaERE_0480: Odyssey Thera (OT) 8-hour HeLa Transcription Induction Assay for Estrogen Receptor (AID 2283381; active means hit-call score of the fitted dose curve at least 0.9, where 1 is the maximum; inactive means score below 0.9)
Procedure, shortened: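 Fluorescence microscopy with high-content image analysis measures ERE-driven GFP induction in HeLa cells at 8 h post-dose. Increases fitted against DMSO baseline.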

[6] = target: Estrogen receptor (Homo sapiens) (UniProt P03372); assay: OT_ERa_GFPERaERE_0120: Odyssey Thera (OT) 2-hour HeLa Transcription Induction Assay for Estrogen Receptor (AID 2283382)
Procedure, shortened: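 Fluorescence-microscopy images of the GFP-ERα/ERE reporter, scored by high-content image algorithms, give the readout. HeLa exposure lasted 2 h, and only signal increase over DMSO was fitted.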

[7] = target: Bile acid receptor (Homo sapiens) (UniProt Q96RI1); assay: OT_FXR_FXRSRC1_0480: Odyssey Thera (OT) 8-hour HEK293T Protein-Complementation Assay for Farnesoid X receptor/SRC-1 Co-activator (AID 2283383)
Sequence of Bile acid receptor (Homo sapiens) (Q96RI1 whole entry, looked up, the tested form may be a part): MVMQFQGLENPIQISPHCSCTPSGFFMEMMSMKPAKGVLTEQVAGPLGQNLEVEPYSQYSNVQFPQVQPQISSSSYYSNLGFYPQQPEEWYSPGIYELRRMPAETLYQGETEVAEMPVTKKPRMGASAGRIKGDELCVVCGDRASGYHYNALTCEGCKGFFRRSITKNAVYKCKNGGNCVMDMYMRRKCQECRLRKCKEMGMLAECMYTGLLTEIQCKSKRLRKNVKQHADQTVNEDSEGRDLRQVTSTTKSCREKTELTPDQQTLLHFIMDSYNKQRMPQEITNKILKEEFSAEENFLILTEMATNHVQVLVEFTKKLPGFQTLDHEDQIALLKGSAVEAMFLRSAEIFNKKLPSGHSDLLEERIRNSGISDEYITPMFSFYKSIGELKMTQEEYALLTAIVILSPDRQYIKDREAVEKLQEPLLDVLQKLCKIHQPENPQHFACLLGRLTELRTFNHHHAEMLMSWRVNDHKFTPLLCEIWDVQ
Procedure, shortened: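 Binding of FXR to coactivator SRC-1 was read as fluorescence from a reconstituted split reporter in HEK293T cells, 8 h after chemical addition. Only increases in signal versus DMSO were fit.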

[8] = target: Bile acid receptor (Homo sapiens) (UniProt Q96RI1); assay: OT_FXR_FXRSRC1_1440: Odyssey Thera (OT) 24-hour HEK293T Protein-Complementation Assay for Farnesoid X receptor/SRC-1 Co-activator (AID 2283384)
Procedure, shortened: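 Protein-fragment complementation: FXR and SRC-1 fused to reporter fragments that reassemble on interaction, read by fluorescence intensity. Human HEK293T cells measured 24 h post-dose; positive-direction fit versus DMSO.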

[9] = target: Retinoic acid receptor RXR-alpha (Homo sapiens) (UniProt P19793); assay: OT_NURR1_NURR1RXRa_0480: Odyssey Thera (OT) 8-hour HEK293T Protein Complementation Assay for Nurr1/retinoid X receptor (RXR) (AID 2283385)
Sequence of Retinoic acid receptor RXR-alpha (Homo sapiens) (P19793 whole entry, looked up, the tested form may be a part): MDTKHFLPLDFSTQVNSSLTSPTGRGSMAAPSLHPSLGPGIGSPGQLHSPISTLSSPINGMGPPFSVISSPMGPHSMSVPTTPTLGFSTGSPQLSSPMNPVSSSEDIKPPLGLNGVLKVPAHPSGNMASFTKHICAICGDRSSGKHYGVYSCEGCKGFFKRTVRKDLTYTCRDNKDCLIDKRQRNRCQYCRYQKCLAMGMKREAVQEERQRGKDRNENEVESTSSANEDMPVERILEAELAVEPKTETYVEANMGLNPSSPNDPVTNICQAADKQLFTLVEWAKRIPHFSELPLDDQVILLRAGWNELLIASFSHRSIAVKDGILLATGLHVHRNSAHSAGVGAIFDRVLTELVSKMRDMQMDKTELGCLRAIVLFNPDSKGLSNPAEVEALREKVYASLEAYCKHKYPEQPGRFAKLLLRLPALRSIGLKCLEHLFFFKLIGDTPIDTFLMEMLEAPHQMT
Procedure, shortened: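 Interaction of Nurr1 with RXRα read as reconstituted reporter fluorescence in a HEK293T fragment-complementation system, 8 h post-treatment; increase over DMSO baseline analysed.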

[10] = target: Peroxisome proliferator-activated receptor gamma (Homo sapiens) (UniProt P37231); assay: OT_PPARg_PPARgSRC1_0480: Odyssey Thera (OT) 8-hour Protein-Complementation Assay for Peroxisome Proliferator-activated Receptor Gamma / SRC-1 Co-activator (AID 2283387)
Sequence of Peroxisome proliferator-activated receptor gamma (Homo sapiens) (P37231 whole entry, looked up, the tested form may be a part): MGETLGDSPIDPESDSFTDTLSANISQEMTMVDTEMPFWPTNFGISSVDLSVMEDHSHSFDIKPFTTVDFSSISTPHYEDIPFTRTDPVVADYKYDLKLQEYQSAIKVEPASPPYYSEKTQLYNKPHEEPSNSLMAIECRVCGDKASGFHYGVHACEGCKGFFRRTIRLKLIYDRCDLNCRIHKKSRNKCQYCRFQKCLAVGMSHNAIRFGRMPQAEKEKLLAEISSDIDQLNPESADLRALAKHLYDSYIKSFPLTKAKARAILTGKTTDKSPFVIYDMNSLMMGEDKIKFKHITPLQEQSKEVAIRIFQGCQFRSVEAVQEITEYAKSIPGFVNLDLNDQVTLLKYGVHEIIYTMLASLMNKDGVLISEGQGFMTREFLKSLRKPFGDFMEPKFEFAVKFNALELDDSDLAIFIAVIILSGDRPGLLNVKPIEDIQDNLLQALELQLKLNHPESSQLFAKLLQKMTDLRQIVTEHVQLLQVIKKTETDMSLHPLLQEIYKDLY
Procedure, shortened: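 Split-YFP (IFP1/IFP2) PPARg/SRC-1 reporter, HEK293T, 37 °C, 5% CO2; 8 h compound; formaldehyde fix + Draq5; high-content imaging, N/C ratio, ≥350 cells/image, positive direction vs DMSO.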

[11] = target: Peroxisome proliferator-activated receptor gamma (Homo sapiens) (UniProt P37231); assay: OT_PPARg_PPARgSRC1_1440: Odyssey Thera (OT) 24-hour Protein-Complementation Assay for Peroxisome Proliferator-activated Receptor Gamma/ SRC-1 Co-activator (AID 2283388)
Procedure, shortened: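 HEK293T transiently transfected with PPARg/SRC-1 split-Venus YFP fusions 48 h before dosing, then treated 24 h at 37C. Fixed cells imaged; nuclear/cytoplasmic 488 nm fluorescence ratio, gain of signal versus DMSO.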

[12] = CEETOX_H295R_11DCORT: CeeTox H295R High-throughput Steroidogenesis Assay for 11-Deoxycortisol (11DCORT) (AID 2283432; active means hit-call score of the fitted dose curve at least 0.9, where 1 is the maximum; inactive means score below 0.9;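 on AC50: 11-deoxycortisol secreted into the medium measured by LC-MS/MS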); conditions: actives raise or lower the signal
Procedure, shortened: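 Steroidogenesis in human H295R cells: 48 h chemical exposure after forskolin priming, 11-deoxycortisol measured by LC-MS/MS.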

[13] = CEETOX_H295R_OHPREG: CeeTox H295R High-throughput Steroidogenesis Assay for OH-Pregnenolone (OHPREG) (AID 2283434; active means hit-call score of the fitted dose curve at least 0.9, where 1 is the maximum; inactive means score below 0.9); conditions: actives raise or lower the signal
Procedure, shortened: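 Secreted 17alpha-hydroxypregnenolone measured by HPLC-MS/MS after liquid-liquid extraction. Human adrenal H295R cells received 48 h forskolin (10 uM) stimulation before 48 h chemical exposure at 0.1% final DMSO; MTT viability in same wells; bidirectional fit against DMSO.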

[14] = CEETOX_H295R_OHPROG: CeeTox H295R High-throughput Steroidogenesis Assay for OH-Progesterone (OHPROG) (AID 2283435; active means hit-call score of the fitted dose curve at least 0.9, where 1 is the maximum; inactive means score below 0.9;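 on AC50: 17alpha-hydroxyprogesterone secreted into medium measured by HPLC-MS/MS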); conditions: actives raise or lower the signal
Procedure, shortened: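 Medium steroid levels read by LC-MS/MS after 48 h chemical treatment (0.1% DMSO) of human adrenal H295R cells that had been forskolin-primed (10 uM, 48 h). Gain or loss fitted against DMSO; MTT cytotoxicity checked per well.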

[15] = CEETOX_H295R_ANDR: CeeTox H295R High-throughput Steroidogenesis Assay for Androstenedione (ANDR) (AID 2283436; active means hit-call score of the fitted dose curve at least 0.9, where 1 is the maximum; inactive means score below 0.9); conditions: actives raise or lower the signal
Procedure, shortened: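 Medium from 48 h chemical-treated H295R adrenal cells was extracted with MTBE and androstenedione measured by LC-MS/MS. Activity was fit in both directions relative to DMSO. Cytotoxic concentrations were re-tested after dilution until MTT viability reached ≥70%.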

[16] = CEETOX_H295R_CORTISOL: CeeTox H295R High-throughput Steroidogenesis Assay for Cortisol (AID 2283438; active means hit-call score of the fitted dose curve at least 0.9, where 1 is the maximum; inactive means score below 0.9;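 further: cortisol secreted into medium quantified by LC-MS/MS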); conditions: actives raise or lower the signal
Procedure, shortened: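 Cortisol measured by HPLC-MS/MS after MTBE extraction of medium from H295R cells exposed 48 h to chemical (0.1% DMSO), following 48 h prestimulation with 10 uM forskolin. Viability assessed by MTT in the same wells.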

[17] = test system: rat Norepinephrine Transporter (NET), gene 83511; assay: NVS_TR_rNET: NovaScreen (NVS) Transporter Assay for rat Norepinephrine Transporter (NET) (AID 2283373)
Procedure, shortened: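 Competitive radioligand displacement at the rat NET using forebrain membrane preparations, 1 h incubation, filter-based scintillation readout. Primary testing in duplicate at a single 25 uM concentration; confirmed actives retested across concentrations.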

[18] = target: human Dopamine Transporter (DAT), SLC6A3 (gene 6531) (UniProt Q01959); assay: NVS_TR_hDAT: NovaScreen (NVS) Transporter Assay for human Dopamine Transporter (DAT) (AID 2283374);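 further: activity means loss of bound radioligand signal relative to DMSO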
Sequence of human Dopamine Transporter (DAT), SLC6A3 (gene 6531) (Q01959 whole entry, looked up): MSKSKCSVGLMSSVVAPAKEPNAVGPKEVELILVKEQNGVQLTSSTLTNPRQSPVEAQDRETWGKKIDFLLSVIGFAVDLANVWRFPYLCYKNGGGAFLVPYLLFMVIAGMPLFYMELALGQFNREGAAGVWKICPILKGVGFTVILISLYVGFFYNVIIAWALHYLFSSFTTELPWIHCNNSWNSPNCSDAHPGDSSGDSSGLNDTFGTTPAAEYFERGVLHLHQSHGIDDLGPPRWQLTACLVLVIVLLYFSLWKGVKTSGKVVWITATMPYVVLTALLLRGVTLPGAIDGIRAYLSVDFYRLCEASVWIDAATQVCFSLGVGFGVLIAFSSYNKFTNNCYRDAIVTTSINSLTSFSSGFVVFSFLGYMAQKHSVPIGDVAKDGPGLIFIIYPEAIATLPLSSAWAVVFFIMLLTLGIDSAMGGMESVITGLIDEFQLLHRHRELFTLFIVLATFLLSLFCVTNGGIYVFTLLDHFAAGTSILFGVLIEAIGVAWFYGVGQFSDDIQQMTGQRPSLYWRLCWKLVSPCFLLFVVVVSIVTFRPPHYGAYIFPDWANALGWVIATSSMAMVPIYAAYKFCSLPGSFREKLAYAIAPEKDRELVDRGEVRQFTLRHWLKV
Procedure, shortened: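 Duplicate single-point screening at 25 uM preceded concentration-series follow-up of actives. Binding was measured by competitive displacement of a radioligand from DAT protein, filter-counted by scintillation 1 h after dosing. Decrease relative to DMSO taken as activity.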

[19] = target: rat Serotonin Transporter (SERT), Slc6a4 (gene 25553) (UniProt P31652); assay: NVS_TR_rSERT: NovaScreen (NVS) Transporter Assay for rat Serotonin Transporter (SERT) (AID 2283375)
Procedure, shortened: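 Rat forebrain membranes; radioligand displacement at SERT read by filter-based scintillation counting, 1 h after dosing. Screened in duplicate at 25 uM, actives then run in concentration series; loss of signal versus DMSO baseline.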

Measured: AC50

O=C(Nc1ccc(Cl)cc1)Nc1ccc(Cl)c(Cl)c1
active: [3] 0.336 µM | [9] 12.5 µM | [12] 0.599 µM | [13] 0.5 µM | [14] 0.418 µM
not listed: [17] | [18] | [19]
inactive: all other assays above

CCOC(=O)O[C@H](C)OC(=O)c1ccc2c(c1)cc(C(=O)NC1CCN(C(C)C)CC1)n2Cc1cc(-c2ccc(Cl)s2)on1
active: [17] 15.5 µM | [18] 3.21 µM | [1] 1.95 µM | [5] 19.6 µM | [6] 23.8 µM | [8] 74.9 µM
inactive: [4] | [10] | [11]

O=C(OCCCCCCOC(=O)c1ccccc1)c1ccccc1
inactive: [1] | [5] | [6] | [8] | [9]
active: [7] 50 µM

CN(C)C(=O)C1(N2CCCCC2)CCN(CC[C@@]2(c3ccc(Cl)c(Cl)c3)CN(C(=O)c3ccccc3)CCO2)CC1
active: [17] 13.5 µM | [18] 2.76 µM | [1] 2.33 µM | [2] 0.203 µM | [5] 16.8 µM | [6] 14.8 µM
inactive: [3] | [10] | [11]

Cc1cn([C@H]2C[C@H](N=[N+]=[N-])[C@@H](CO)O2)c(=O)[nH]c1=O
inactive: [1] | [5] | [6] | [7] | [9] | [10] | [11]

Oc1ccc2ccccc2c1
active: [17] 7.87 µM | [18] 10.1 µM | [19] 8.73 µM | [1] 7.32 µM | [3] 1.64 µM | [4] 45.7 µM | [14] 13.8 µM | [15] 76.7 µM
inactive: [10] | [11] | [12] | [13] | [16]

CCCOC(=O)c1cc(O)c(O)c(O)c1
active: [18] 10.8 µM | [4] 12.7 µM
inactive: [2] | [5] | [6] | [7] | [8] | [9] | [10] | [11]

O=C1c2ccccc2C(=O)N1CCc1noc(-c2ccc(CN3CCCCCC3)s2)n1
inactive: [5] | [6] | [10] | [11] | [14]
active: [17] 7.26 µM | [19] 9.05 µM | [1] 6.14 µM | [13] 4.81 µM

CCCCCCCCN(C)CCCCCCCC
active: [14] 50 µM
not listed: [1] | [4] | [7] | [8] | [17] | [18] | [19]
inactive: all other assays above
